Experimental data published in PubChem BioAssay (NCI).
About 83,000 compounds went through this panel and 20% of them were active in at least one assay; those are over-represented in the sample as a whole.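 48-hour exposure, single concentration, 96-well plates; percent growth endpoint where 0 means no net growth. Active: below 10.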 Unmarked numbers belong to inactive results. The source made the active and inactive calls.

system: SK-OV-3 ovarian; test: NCI-60 one-dose screen, 48 h (100 = growth as untreated, 0 = no growth, -100 = all killed); details: 10 µM unless noted

| Compound | growth [%] |
| --- | --- |
| CCC(C)CC(C)C(=O)c1c(O)ccn(OC)c1=O (configuration not stated) | 86.7 |
| NNC(=O)NO | 94.1 |
| COc1ccc(C2CC(c3cccc(Nc4ccnc5cc(Cl)ccc45)c3)=NN2C=O)cc1 (configuration not stated) | 19 |
| C=CC1=C(C(=O)O)N2C(=O)[C@@H](NC(=O)/C(=N\O)c3csc(N)n3)[C@H]2SC1 (stereo in doubt) | 107 |
| CC(=O)Oc1ccc(C2OC(c3ccc4ccccc4c3OC(C)=O)=NN2C(C)=O)c(OC(C)=O)c1 (configuration not stated) | 27.6 |
| Cc1ccc(NC(=O)COC(=O)c2ccc(S(=O)(=O)N3CCCCCC3)cc2)cc1 | 79.4 |

system: IGROV1 ovarian; test: as above; details: 10 µM unless noted

| Compound | growth |
| --- | --- |
| COc1ccc(COC(C)=O)cc1 | 142% |
| COC(=O)CCC1=C(CC(=O)OC)C(C)=N/C1=C\c1[nH]c(-c2ccc[nH]2)cc1OC | 42.1% |
| O=C(/C(=N/O)S(=O)(=O)c1ccccc1)c1cccs1 | 109% |
| COc1cc(OC)c2cc(C(=O)O)c(=O)oc2c1 | 55.2% |
| CN(CCOc1ccc(CC2SC(=O)NC2=O)cc1)c1ccccn1 (configuration not stated) | 97.9% |
| CCC(C)CC(C)C(=O)c1c(O)ccn(O)c1=O (configuration not stated) | 24.2% |
| O=C(CSc1nc2c(n1Nc1ccccc1)-c1ccccc1SC2)Nc1nc(-c2ccc(Cl)cc2)cs1 | 86% |
| Cc1[nH]n(C(N)=S)c(=O)c1N=Nc1ccc(F)c(Cl)c1 | 102% |
| Clc1cccc(Cc2cn3cc(-c4ccccc4)nc3s2)c1 | 64.8% |
| NC(=O)N/N=C/c1ccc(Br)o1 | 97.8% |
| C[n+]1c2ccccc2c(NC2CCNCC2)c2[nH]c3ccccc3c21 | -20.9% (active) |
| [O-]/[N+](=C\C=C\c1ccccc1)c1ccccc1 | 113% |
| CCCn1cnc2c1c(=O)n(CCCCC(C)=O)c(=O)n2C | 97.6% |
| O=C1/C(=C/c2ccc3cccc(Cl)c3n2)SC(=S)N1CCc1ccc(O)cc1 | 47% |
| CN=C(NC)N/N=C(C)\C=N\NC(=NC)NC | 112% |
| CCN(CC)CCCNCCCNc1cc(OC)cc2cccnc12 | 73.9% |
| COc1cc2c(cc1OCCCOc1ccc(-c3cc4ccccc4c4ccccc34)cc1)N=C[C@@H]1CCCN1C2=O | -72.3% (active) |
| Nc1ccc(C2=NN(c3ccccc3)C(c3ccc(Cl)cc3)C2)cc1 (configuration not stated) | 94.5% |
| O=C1C[C@@H]2/C(=C(O)\C=C\c3ccccc3)C(=O)C=C[C@@H]2O1 | -52.6% (active) |

| Compound | growth |
| --- | --- |
| COc1ccc(-c2cc(C(=O)Nc3nc4cc(C)c(C)cc4s3)nc3cc(-c4ccccc4)nn23)cc1OC | 122% |
| CCC(=O)Nc1ccccc1C#C/C=C\C#Cc1ccccc1C(F)(F)F | -21.8% (active) |
| Oc1ccccc1C=Nc1ccccc1N=Cc1ccccc1O.[Cu+2] | 55.5% |
| CCOc1cccc(C2CC(=O)Nc3cc4c(cc32)OCO4)c1 (configuration not stated) | 83.4% |
| NC(N)=NN=c1c(=O)c2ccccc2c1=O | 102% |
| O=[N+]([O-])c1ccc(Oc2cccc(C(F)(F)F)c2)c([N+](=O)[O-])c1 | 12.3% |
| CCCCCCCCCCCCNc1ncnc2[nH]ncc12 | 92.8% |
| Cc1ccc2c(c1)C(=O)/C(=C/c1ncc([N+](=O)[O-])n1C)O2 | -26.5% (active) |
| O=C(/C=C/c1cccnc1)NCCCCC1CCCN(C(=O)c2ccccc2)C1 (configuration not stated) | 33.8% |
| O=C(/C=C/c1cccnc1)/C=C/c1cccnc1 | -89.3% (active) |
| COc1ccc(-n2nnc(C(=O)O)c2-c2cc(OC)c(OC)c(OC)c2)cc1 | 116% |
| COc1cc2c(cc1OCCCCCn1c(-c3ccc(OCc4ccccc4)cc3)nc3cc(N4CCOCC4)ccc31)N=C[C@@H]1CCCN1C2=O | -58.7% (active) |
| O=C1C(=O)c2ccc(Br)cc2-c2cc(Br)ccc21 | 68.7% |
| CCC(C)CC(C)C(=O)c1c(O)ccn(OC)c1=O (configuration not stated) | 65% |
| NNC(=O)NO | 108% |
| COc1ccc(C2CC(c3cccc(Nc4ccnc5cc(Cl)ccc45)c3)=NN2C=O)cc1 (configuration not stated) | 32.7% |
| C=CC1=C(C(=O)O)N2C(=O)[C@@H](NC(=O)/C(=N\O)c3csc(N)n3)[C@H]2SC1 (stereo in doubt) | 120% |
| CC(=O)Oc1ccc(C2OC(c3ccc4ccccc4c3OC(C)=O)=NN2C(C)=O)c(OC(C)=O)c1 (configuration not stated) | 20.3% |
| Cc1ccc(NC(=O)COC(=O)c2ccc(S(=O)(=O)N3CCCCCC3)cc2)cc1 | 101% |

system: OVCAR-3 ovarian; test: as above; details: 10 µM unless noted

| Compound | growth |
| --- | --- |
| COc1ccc(COC(C)=O)cc1 | 110% |
| COC(=O)CCC1=C(CC(=O)OC)C(C)=N/C1=C\c1[nH]c(-c2ccc[nH]2)cc1OC | 17.4% |
| O=C(/C(=N/O)S(=O)(=O)c1ccccc1)c1cccs1 | 109% |
| COc1cc(OC)c2cc(C(=O)O)c(=O)oc2c1 | 102% |
| CN(CCOc1ccc(CC2SC(=O)NC2=O)cc1)c1ccccn1 (configuration not stated) | 110% |
| CCC(C)CC(C)C(=O)c1c(O)ccn(O)c1=O (configuration not stated) | 19% |
| O=C(CSc1nc2c(n1Nc1ccccc1)-c1ccccc1SC2)Nc1nc(-c2ccc(Cl)cc2)cs1 | 65.7% |
| Cc1[nH]n(C(N)=S)c(=O)c1N=Nc1ccc(F)c(Cl)c1 | 88.3% |
| Clc1cccc(Cc2cn3cc(-c4ccccc4)nc3s2)c1 | 73.6% |
| NC(=O)N/N=C/c1ccc(Br)o1 | 113% |
| C[n+]1c2ccccc2c(NC2CCNCC2)c2[nH]c3ccccc3c21 | -1.97% (active) |
| [O-]/[N+](=C\C=C\c1ccccc1)c1ccccc1 | 99.9% |
| CCCn1cnc2c1c(=O)n(CCCCC(C)=O)c(=O)n2C | 115% |
| O=C1/C(=C/c2ccc3cccc(Cl)c3n2)SC(=S)N1CCc1ccc(O)cc1 | 75.7% |
| CN=C(NC)N/N=C(C)\C=N\NC(=NC)NC | 107% |
| CCN(CC)CCCNCCCNc1cc(OC)cc2cccnc12 | 32.8% |
| COc1cc2c(cc1OCCCOc1ccc(-c3cc4ccccc4c4ccccc34)cc1)N=C[C@@H]1CCCN1C2=O | -48.4% (active) |
| Nc1ccc(C2=NN(c3ccccc3)C(c3ccc(Cl)cc3)C2)cc1 (configuration not stated) | 51.7% |
| O=C1C[C@@H]2/C(=C(O)\C=C\c3ccccc3)C(=O)C=C[C@@H]2O1 | -46.2% (active) |

| Compound | growth |
| --- | --- |
| COc1ccc(-c2cc(C(=O)Nc3nc4cc(C)c(C)cc4s3)nc3cc(-c4ccccc4)nn23)cc1OC | 138% |
| CCC(=O)Nc1ccccc1C#C/C=C\C#Cc1ccccc1C(F)(F)F | 70.2% |
| Oc1ccccc1C=Nc1ccccc1N=Cc1ccccc1O.[Cu+2] | 71.7% |
| CCOc1cccc(C2CC(=O)Nc3cc4c(cc32)OCO4)c1 (configuration not stated) | 82.4% |
| NC(N)=NN=c1c(=O)c2ccccc2c1=O | 80.6% |
| O=[N+]([O-])c1ccc(Oc2cccc(C(F)(F)F)c2)c([N+](=O)[O-])c1 | 44.9% |
| CCCCCCCCCCCCNc1ncnc2[nH]ncc12 | 79.5% |
| Cc1ccc2c(c1)C(=O)/C(=C/c1ncc([N+](=O)[O-])n1C)O2 | -46.9% (active) |
| O=C(/C=C/c1cccnc1)NCCCCC1CCCN(C(=O)c2ccccc2)C1 (configuration not stated) | 74.7% |
| O=C(/C=C/c1cccnc1)/C=C/c1cccnc1 | -40.9% (active) |
| COc1ccc(-n2nnc(C(=O)O)c2-c2cc(OC)c(OC)c(OC)c2)cc1 | 119% |
| COc1cc2c(cc1OCCCCCn1c(-c3ccc(OCc4ccccc4)cc3)nc3cc(N4CCOCC4)ccc31)N=C[C@@H]1CCCN1C2=O | 4.07% (active) |
| O=C1C(=O)c2ccc(Br)cc2-c2cc(Br)ccc21 | -48.6% (active) |
| CCC(C)CC(C)C(=O)c1c(O)ccn(OC)c1=O (configuration not stated) | 47.1% |
| NNC(=O)NO | 106% |
| COc1ccc(C2CC(c3cccc(Nc4ccnc5cc(Cl)ccc45)c3)=NN2C=O)cc1 (configuration not stated) | -22.7% (active) |
| C=CC1=C(C(=O)O)N2C(=O)[C@@H](NC(=O)/C(=N\O)c3csc(N)n3)[C@H]2SC1 (stereo in doubt) | 108% |
| CC(=O)Oc1ccc(C2OC(c3ccc4ccccc4c3OC(C)=O)=NN2C(C)=O)c(OC(C)=O)c1 (configuration not stated) | 18.7% |
| Cc1ccc(NC(=O)COC(=O)c2ccc(S(=O)(=O)N3CCCCCC3)cc2)cc1 | 106% |
